Our source for the fluorescence response and double positive values is PubChem BioAssay AID651707 (NMMLSC, 2012).

Among all 2,300 compounds or so, about 170 (7.4%) were called active.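 How the source made its calls: active means over 5% cells positive for green fluorescent reporter, or over 2% positive for both it and APC stain; inactive means the rest, inconclusive results apart.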 The list is a sample of the results.

A short description of the assay: intrinsic compound fluorescence in ER-HoxA9 progenitors, confirmation, artefact control for AML myeloid differentiation project, cell-based, flow cytometry, GFP/APC, Cherry Pick01 (AID 651707).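 On double positive: share of cells both GFP positive and bound by Mac1 APC antibody.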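 On fluorescence response: range taken on the double positive population between DMSO and positive control.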 The settings on record: no estrogen, GFP autofluorescence flow cytometry, stronger effect = higher value; double positive: measured here: double positive GFP/APC population; fluorescence response: vehicle wells 0%, positive control 100%. (In general: Flow cytometry measures light scatter and fluorescence of single cells or particles in a stream.)
As for `COc1ccc(C2CC(c3cccc(OC)c3)=NN2c2ccc(S(N)(=O)=O)cc2)cc1` (configuration not stated), the fluorescence response was 0.5% (inactive).

In the case of `CC(C)OC(=O)CN1C(=O)C(=O)c2ccccc21`, the fluorescence response is 0.5% (inactive).

Take `COc1ccccc1CNC(=O)c1cc(-c2cc(Cl)ccc2C)n[nH]1`: the fluorescence response was 0% (inactive).

Regarding `CC(CNc1ccc([N+](=O)[O-])cc1)NC(=O)c1ccccc1Br` (configuration not stated), the fluorescence response is 0.4% (inactive).

With `O=C(CN(c1ccccc1)S(=O)(=O)c1ccc(Cl)cc1)Nc1ccccc1C(=O)N1CCCC1`, the fluorescence response is 0% (inactive).

As for `COc1ccc2nc(N3CCN(C(=O)c4ccc([N+](=O)[O-])o4)CC3)sc2c1`, the fluorescence response is 0% (inactive).

Turning to `CCOc1ccc(NC(=O)CSc2nc3c(c(=O)n2-c2ccccc2OC)SCC3)cc1`, the fluorescence response is 0.5% (inactive).

For the molecule `CCOC(=O)c1c(-c2ccc(C)cc2)csc1/N=C(\C)C1=C(O)c2ccccc2C1=O`, the fluorescence response is 0% (inactive).

With `O=C(NCC1CCCCC1)NCC1CCCCC1`, the fluorescence response was 0.2% (inactive).

As for `Cc1cccc(-n2c(SCC(=O)Nc3cccc(S(=O)(=O)NC4=NCCCCC4)c3)nc3ccccc3c2=O)c1C`, the fluorescence response is 0% (inactive).

Consider `CCOC(=O)CC(=O)CSc1nc(-c2ccccc2)cc(-c2ccc(Cl)cc2)c1C#N`, for which the fluorescence response was 0% (inactive).

`O=C(Nc1cccc2ncccc12)c1ccc(-c2ccc(Cl)cc2Cl)o1`: the fluorescence response was 0.6% (inactive).

With `N#C/C(=C/c1ccc(N2CCCCC2)o1)C(=O)NCCc1c[nH]c2ccccc12`, the fluorescence response was 64.7% (active).

`Cn1c(CNC(=O)c2ccccc2F)nnc1SCc1ccc(F)cc1`: the fluorescence response is 0% (inactive).

Turning to `CCc1c(C)sc(NC(=O)c2cccs2)c1C(N)=O`, the fluorescence response is 0% (inactive).

For `O=C1c2ccccc2C(=O)N1Cc1cc(-c2ccccc2Cl)no1`, the fluorescence response is 0% (inactive).

Regarding `Cc1ccc2c(c1)c1ncn(Cc3ccc(F)cc3)c(=O)c1n2C`, the fluorescence response is 0% (inactive).

For the molecule `COc1ccccc1NC(=O)c1cc(Cl)nnc1Cl`, the fluorescence response is 0.6% (inactive).

Take `Cc1c(C(=O)OCC(=O)N(CCC#N)c2ccccc2)oc2c1ccc1ccccc12`: the fluorescence response is 0% (inactive).

With `CCOC(=O)c1c(-c2cccc(C)c2)csc1NC(=O)c1c(-c2ccccc2)noc1C`, the fluorescence response is 0% (inactive).

Consider `CC(=O)Nc1ccc(S(=O)(=O)Nc2ccc(N3CCOCC3)c(F)c2)cc1`, for which the double positive came to 0.2% and the fluorescence response was 0.8% (inactive).

As for `Nc1nc(Nc2ccccc2F)nc(NC2CCCCC2)c1[N+](=O)[O-]`, the fluorescence response was 0% (inactive).

As to `CC1(C)CC(=O)C2=C(C1)Nc1cc(C(=O)c3ccccc3)ccc1NC2c1ccccn1` (configuration not stated), the fluorescence response was 0.4% (inactive).

On to `O=C(NCCN=C1NS(=O)(=O)c2ccccc21)c1ccc(S(=O)(=O)N2CCOCC2)cc1`, for which the fluorescence response is 4.3% (inactive).

Take `CCOC(=O)C(C(=O)OCC)C(C#N)c1ccccc1` (configuration not stated): the fluorescence response is 0% (inactive).

Turning to `COc1cc(/C=C2/SC(=S)N(Cc3ccccc3)C2=O)cc(OC)c1O`, the fluorescence response is 97.2% (active).

`CN(C(=O)CSc1nnc(C2CC2)n1C)C1CCCc2ccccc21` (configuration not stated): the fluorescence response is 0% (inactive).

Take `Cc1ccc(OS(=O)Nc2cccc3nccnc23)cc1` (configuration not stated): the fluorescence response was 0% (inactive).

As to `Fc1cccc(Cl)c1CSc1ccc(-c2ccco2)nn1`, the double positive came to 0.2% and the fluorescence response is 0.5% (inactive).

Take `CC(=O)Nc1ccc(S(=O)(=O)Nc2ccc(N3CCCCC3)cc2)cc1`: the double positive is 10.5% and the fluorescence response is 10.5% (active).

With `CC(=O)N1c2ccc(S(=O)(=O)N3CCCC(C(=O)Nc4cccc(F)c4)C3)cc2CC1C` (configuration not stated), the fluorescence response was 0% (inactive).

On to `COc1ccc(-c2ccc(OC(=O)NC3CCS(=O)(=O)C3)cc2)cc1` (configuration not stated), for which the double positive came to 0.4% and the fluorescence response was 0.7% (inactive).

Regarding `CCN(CC)c1ccc(/C=N/NC(=O)CNC(=O)c2cccs2)cc1`, the fluorescence response was 0% (inactive).

As for `COc1cc(N=Cc2c(O)[nH]c3ccccc23)cc(OC)c1OC`, the fluorescence response was 0% (inactive).

Turning to `Clc1ccc(-c2nnc(SCc3nc4ccccc4s3)o2)cc1`, the fluorescence response was 0% (inactive).

Turning to `Cn1c2ccccc2c2cc(/C=C(\NC(=O)c3ccccc3)C(=O)NCC(=O)O)ccc21`, the fluorescence response is 0% (inactive).

On to `Cc1nn(-c2ncccn2)c2c1C(=O)CC(C)(C)C2Br` (configuration not stated), for which the fluorescence response was 0% (inactive).

For the molecule `Cc1ccc(C(=O)NC2CCCC(C)C2C)cc1S(=O)(=O)N1CCCCC1` (configuration not stated), the fluorescence response is 0% (inactive).

Regarding `Cc1cc(NC(=O)CSc2nc(C(C)C)nc3sc4c(c23)CCC(C)C4)no1` (configuration not stated), the fluorescence response was 1.4% (inactive).

Turning to `CCN(CC)CC(=O)c1c[nH]c2ccc(OC)cc12`, the fluorescence response is 0.3% (inactive).

With `Cc1cc(C)c(-c2csc(NC(=O)CCCc3nc4ccccc4c(=O)[nH]3)n2)c(C)c1`, the fluorescence response is 2.2% (inactive).

`CN1OC(COC(=O)c2ccc(Cl)cc2)CC1c1ccccc1` (configuration not stated): the fluorescence response was 0.3% (inactive).

`COc1ccc(C(=O)N(Cc2ccccc2)c2ccc(C)cc2)cc1S(=O)(=O)N1CCOCC1`: the fluorescence response was 1.5% (inactive).

As for `O[C@H]1C[C@H](c2ccc(Cl)cc2)N(Cc2cccs2)C[C@@H]1n1cc(C2CC2)nn1`, the fluorescence response is 0.5% (inactive).

`CSc1nnc(-c2ccncc2)n1CCCN1CCCC1=O`: the fluorescence response is 0% (inactive).

With `N#CC1=C(N)Oc2c(sc3ccccc23)C1c1ccco1` (configuration not stated), the fluorescence response is 0% (inactive).

For the molecule `CC1=C(C(N)=O)C(c2ccc3c(c2)OCO3)n2nc(-c3cccc(C)c3)nc2N1` (configuration not stated), the fluorescence response is 0% (inactive).

Regarding `Cc1nn(-c2cc(Cl)ccc2N)c(=O)c2ccccc12`, the fluorescence response is 0% (inactive).

For `Cc1ccc2c(c1)C1C[N+](C)(CC(=O)c3ccccc3)CCC1N2C(=O)c1ccccc1Cl` (configuration not stated), the fluorescence response was 0% (inactive).

With `COc1cccc(NC(=S)NCc2ccccn2)c1`, the fluorescence response is 0.3% (inactive).

As for `CC(C)CC(COCc1ccc(Cl)cc1)N1CCN(C(=O)c2ccc(C(F)(F)F)cc2)CCC1=O` (configuration not stated), the fluorescence response is 0% (inactive).

`O=C(CN1CCN(C2CCCCC2)CC1)Nc1ccccc1N1CCCCC1`: the fluorescence response was 0% (inactive).

With `COc1ccc(C(C(=O)NCc2ccccc2)n2c(=O)c(-c3ccccc3)nc3ccccc32)cc1` (configuration not stated), the fluorescence response is 0.7% (inactive).

Regarding `Cc1ccc(Nc2cc(C)nc3c(C)ccc([N+](=O)[O-])c23)cc1`, the fluorescence response is 6.7% (active).

For the molecule `CCOc1ccc(C(=O)Nc2ccc(S(=O)(=O)NCC3CCCO3)cc2)cc1OCC` (configuration not stated), the fluorescence response was 0.3% (inactive).

Consider `CCOC(=O)C1=C(CN2CCc3ccccc32)NC(=O)NC1c1cccc([N+](=O)[O-])c1` (configuration not stated), for which the fluorescence response is 0% (inactive).

Turning to `O=C(NC(=O)c1ccccc1)Nc1ccccc1O`, the fluorescence response was 1.3% (inactive).

On to `CNc1nc(=O)n(C2CCCO2)cc1C` (configuration not stated), for which the fluorescence response was 0% (inactive).

For `COc1cc(/C=C(\C#N)c2nc3ccccc3[nH]2)ccc1O`, the fluorescence response was 36.7% (active).

For the molecule `CCOC(=O)c1c(-c2ccccc2)oc2ccc(OCC(=O)NN)cc12`, the fluorescence response is 0% (inactive).

For the molecule `O[C@H]1CN(Cc2cccs2)[C@@H](c2ccc(Cl)cc2)C[C@@H]1n1cc(C2CC2)nn1`, the fluorescence response is 0% (inactive).

With `O=c1oc2ccccc2cc1-c1csc(Nc2ccc(O)cc2)n1`, the fluorescence response was 55.3% (active).

As to `CN1CCC(CN)(N2CCN(c3ccccc3)CC2)CC1`, the fluorescence response is 0.6% (inactive).

For the molecule `O=C(Nc1ccccc1N1CCN(c2ccccc2)CC1)c1cccc(F)c1`, the fluorescence response was 0% (inactive).

For the molecule `Cc1cc(C)c(S(=O)(=O)NCC2CCC(C(=O)NCc3ccc4c(c3)OCO4)CC2)c(C)c1` (configuration not stated), the fluorescence response was 0.2% (inactive).

In the case of `Cc1ccc(-c2nc(C#N)c(NCCCn3ccnc3)o2)cc1`, the fluorescence response is 0.3% (inactive).

Consider `O=S(=O)(c1ccc(Br)cc1)c1nc(-c2ccccc2)oc1NCc1cccnc1`, for which the fluorescence response was 1.5% (inactive).

On to `CCN(CC)C(=O)CSC(Nc1cccc(F)c1)=C(C#N)C#N`, for which the fluorescence response is 7.7% (active).

As for `O=C(CCCN1C(=O)CCC1=O)Nc1ccc(Cl)c(C(F)(F)F)c1`, the fluorescence response is 0% (inactive).

As to `O=C(Nc1cccc(-c2nc3ncccc3o2)c1)c1ccco1`, the fluorescence response is 0.2% (inactive).

`CCCC(=O)Nc1c(O)c2ccccc2[nH]c1=O`: the fluorescence response is 0% (inactive).

Consider `COc1ccc(-c2nnc(SCC(=O)c3cccs3)o2)c(OC)c1`, for which the fluorescence response is 3.4% (inactive).

In the case of `CC(C)c1nc2ccc(C(=O)O)cc2[nH]1`, the double positive is 0.4% and the fluorescence response was 0.4% (inactive).

With `O=C(CN1C(=O)NC(Cc2c[nH]c3ccccc23)C1=O)Nc1ccccc1C(F)(F)F` (configuration not stated), the fluorescence response is 0% (inactive).

For `C/C(=C\c1ccccc1)C1NC(=O)c2c(sc3c2CCCC3)N1` (configuration not stated), the fluorescence response is 0% (inactive).

With `CCC1CCCCN1CCCNC(=O)Cn1nc(-c2ccccc2)ccc1=O` (configuration not stated), the fluorescence response was 0% (inactive).

With `Cc1ccc(-n2nc3cc(C)c(NC(=O)c4cccnc4)cc3n2)cc1`, the fluorescence response was 4.7% (inactive).

Take `COc1ccc(S(=O)(=O)N2CCC(C(=O)N3CCc4ccccc4C3)CC2)cc1OC`: the fluorescence response is 0% (inactive).

For the molecule `CCCCSc1nc2c(c(=O)n1CC)SC(C)C2` (configuration not stated), the fluorescence response was 0% (inactive).

Take `CNC[C@H]1Oc2c(NC(=O)C3CCCCC3)cccc2C(=O)N([C@H](C)CO)C[C@@H]1C`: the fluorescence response is 0% (inactive).

As to `CC(C)CNC(=O)COC(=O)/C=C/c1ccccc1[N+](=O)[O-]`, the fluorescence response was 0% (inactive).

`CC(C)(C)OC(=O)CNC(=O)c1[nH]cnc1C(=O)N[C@@H](Cc1ccccc1)C(=O)OCc1ccccc1`: the fluorescence response is 0% (inactive).

In the case of `COc1ccccc1N1CCN(C(=O)c2cc(-c3ccc(Br)cc3)on2)CC1`, the fluorescence response is 0.3% (inactive).

Turning to `CC1CCCC(NC(=O)CN2CCN(Cc3ccc(Cl)cc3)C2=O)C1C` (configuration not stated), the fluorescence response was 0% (inactive).

Consider `CC(C)C(=O)N1CCN(c2nc(-c3ccccc3)c3c(c2C#N)CC(C)(C)OC3)CC1`, for which the fluorescence response was 0% (inactive).

For the molecule `COc1ccc(N(CC(=O)NC2CCCCCCC2)S(=O)(=O)c2c(C)nn(C)c2C)cc1`, the fluorescence response is 0% (inactive).

`Cc1cccc(C)c1NC(=O)CCS(=O)(=O)c1cccc2nsnc12`: the fluorescence response was 0% (inactive).

As for `Cc1ccc2nc(-c3ccccn3)cc(C(=O)Nc3ccc4c(c3)OCO4)c2c1`, the fluorescence response was 0% (inactive).

For the molecule `Cc1cccc(OCC(O)CN2CCN(CCN3C(=O)c4cccc5cccc(c45)C3=O)CC2)c1C` (configuration not stated), the fluorescence response is 0% (inactive).

As for `Cc1nc(C)c(-c2nnc(-c3cccc(S(=O)(=O)N(C)C)c3)o2)cc1C(=O)NN`, the fluorescence response was 0.7% (inactive).

For the molecule `CCc1noc(C)c1C(=O)Nc1nc(-c2ccccc2)cs1`, the fluorescence response was 1% (inactive).

Regarding `O=S(=O)(NCc1cccnc1)c1ccc(Cl)nc1`, the fluorescence response is 0.4% (inactive).

Turning to `CC#CC[N+](C)(C)CCCCCC`, the fluorescence response is 0% (inactive).

As for `Cc1cc(C)n(C(=O)c2ccc(C)c(S(=O)(=O)N3CCOCC3)c2)n1`, the fluorescence response is 2.3% (inactive).

Take `Nc1ccc2nc3c(=O)[nH]c(=S)[nH]c3nc2c1`: the fluorescence response is 0% (inactive).

For `C=CCNc1nnc(SCC(=O)N2CCCCC2)c2ccccc12`, the fluorescence response was 0.3% (inactive).

Turning to `CN(C(=O)c1cccc([N+](=O)[O-])c1)c1ccccc1C(=O)NCc1ccccc1`, the fluorescence response is 0.4% (inactive).

For the molecule `COc1cccc(NC(=O)[C@H](Cc2c[nH]c3ccccc23)NC(=O)[C@@H]2Cc3ccccc3CN2)c1`, the fluorescence response was 0.6% (inactive).

`COCCCn1c(=O)/c(=C/c2ccccc2OC(C)C)s/c1=C(\C#N)C(=O)Nc1ccc(C(=O)O)cc1`: the fluorescence response is 0% (inactive).

As to `COC(=O)CN(c1cccc(C(C)=O)c1)S(C)(=O)=O`, the fluorescence response is 0% (inactive).

For `O=C(Cn1cc(-c2nnnn2-c2ccc(Cl)cc2)c(=O)c2ccccc21)c1ccccc1`, the fluorescence response is 0% (inactive).

On to `Cc1ccc(C)c(S(=O)(=O)N2CCN(c3ncnc4sccc34)CC2)c1`, for which the fluorescence response was 0% (inactive).
